Activity calls are given as the source filed them. How the source made its calls: active means hit-call score of the fitted dose curve at least 0.9, where 1 is the maximum; inactive means score below 0.9.
Assays:
[1] = ATG_CRE_CIS: Attagene CIS-FACTORIAL HepG2 Assay for human cAMP Responsive Element (CRE) binding protein 3 (AID 2282926); settings: HepG2 CRE cis-reporter, Attagene multiplexed mRNA; actives raise or lower the signal
Method in brief: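 Cells carrying cis-regulated reporter constructs respond through their own endogenous factors. After 24 h treatment, RNA is reverse-transcribed, amplified, labelled and sized by capillary electrophoresis; up- and down-regulation are both scored against vehicle.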

[2] = biological target: CCAAT/enhancer-binding protein beta (Homo sapiens) (UniProt P17676); test: ATG_C_EBP_CIS: Attagene CIS-FACTORIAL HepG2 Assay for human CCAAT/Enhancer Binding Protein (C/EBP) beta (AID 2282927); settings: HepG2 Attagene cis-factorial transcription factor reporter; actives raise or lower the signal
CCAAT/enhancer-binding protein beta (Homo sapiens), sequence (P17676 whole entry, looked up): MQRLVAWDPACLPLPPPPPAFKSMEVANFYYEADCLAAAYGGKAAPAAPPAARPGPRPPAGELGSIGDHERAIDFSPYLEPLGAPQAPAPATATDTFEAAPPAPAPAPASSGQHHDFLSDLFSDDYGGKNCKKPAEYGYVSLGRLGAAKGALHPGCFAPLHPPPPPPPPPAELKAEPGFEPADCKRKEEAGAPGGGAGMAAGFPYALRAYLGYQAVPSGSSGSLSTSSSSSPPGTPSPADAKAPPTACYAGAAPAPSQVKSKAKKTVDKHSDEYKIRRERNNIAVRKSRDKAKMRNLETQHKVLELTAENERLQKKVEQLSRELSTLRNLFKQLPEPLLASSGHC
Method in brief: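 Transiently transfected HepG2 (MRTU library, endogenous TF-driven promoters); 24 h dosing; total RNA → oligo(dT) RT → PCR → 6-FAM primer extension → HpaI digest → CE; fit bidirectionally vs DMSO.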

[3] = ATG_CMV_CIS: Attagene CIS-FACTORIAL HepG2 Assay for human CMV (Internal Marker) (AID 2282928); settings: HepG2 CMV promoter reporter, transcription factor profiling; actives raise or lower the signal;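 further: endpoint acts as a background internal control marker rather than a target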
Method in brief: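 Readout: fluorescent reporter cDNA fragments separated by capillary electrophoresis after RT-PCR and HpaI cut. Cells: HepG2 carrying transfected cis-promoter reporter constructs, dosed 24 h. Endpoint serves as background internal-marker control, fit bidirectionally versus DMSO.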

[4] = ATG_DR4_LXR_CIS: Attagene CIS-FACTORIAL HepG2 Assay for human Liver X Receptor (LXR), DR4 submotif (AID 2282929); settings: HepG2 Attagene DR4 cis-reporter, mRNA transcription; actives raise or lower the signal
Method in brief: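 HepG2, transient MRTU transfection, cis-element (DR4) promoter; 24 h compound exposure; total RNA → oligo(dT) RT → PCR → 6-FAM primer extension → HpaI cut → CE. Gain/loss vs DMSO, bidirectional fit.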

[5] = biological target: Aryl hydrocarbon receptor (Homo sapiens) (UniProt P35869); test: ATG_Ahr_CIS: Attagene CIS-FACTORIAL HepG2 Assay for human Aryl Hydrocarbon Receptor (Ahr) (AID 2282930); settings: HepG2 AhR cis-factorial reporter transcription; actives raise or lower the signal
Aryl hydrocarbon receptor (Homo sapiens), sequence (P35869 whole entry, looked up): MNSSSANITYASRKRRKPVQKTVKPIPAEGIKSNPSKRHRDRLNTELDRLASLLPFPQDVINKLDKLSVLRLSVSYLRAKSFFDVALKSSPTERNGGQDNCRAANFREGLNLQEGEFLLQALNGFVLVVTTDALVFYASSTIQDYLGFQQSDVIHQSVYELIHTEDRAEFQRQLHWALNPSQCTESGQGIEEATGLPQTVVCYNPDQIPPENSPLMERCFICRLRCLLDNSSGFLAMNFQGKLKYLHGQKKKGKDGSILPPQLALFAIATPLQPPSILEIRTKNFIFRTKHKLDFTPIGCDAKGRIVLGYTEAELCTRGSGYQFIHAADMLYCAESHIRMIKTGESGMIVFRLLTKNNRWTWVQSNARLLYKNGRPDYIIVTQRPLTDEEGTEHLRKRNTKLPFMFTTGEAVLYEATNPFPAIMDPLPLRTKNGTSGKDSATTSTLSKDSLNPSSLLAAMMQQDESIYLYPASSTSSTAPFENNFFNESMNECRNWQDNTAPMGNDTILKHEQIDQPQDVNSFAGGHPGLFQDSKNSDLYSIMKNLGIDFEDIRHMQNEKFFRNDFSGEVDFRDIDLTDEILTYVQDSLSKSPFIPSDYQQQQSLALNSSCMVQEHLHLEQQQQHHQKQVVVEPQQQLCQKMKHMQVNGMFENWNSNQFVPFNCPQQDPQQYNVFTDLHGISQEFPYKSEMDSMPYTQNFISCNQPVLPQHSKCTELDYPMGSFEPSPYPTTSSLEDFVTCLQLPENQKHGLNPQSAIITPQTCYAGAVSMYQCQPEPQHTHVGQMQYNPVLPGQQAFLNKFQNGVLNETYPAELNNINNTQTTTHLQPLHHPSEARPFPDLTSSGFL
Method in brief: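 Read-out: reporter mRNA quantified by RT-PCR with fluorescent primer extension and capillary electrophoresis. Human HepG2 liver cells carried transfected cis-promoter reporter units and were exposed to chemical for 24 h; gain or loss fitted relative to DMSO.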

[6] = ATG_AP_1_CIS: Attagene CIS-FACTORIAL HepG2 Assay for human Activator Protein 1 (AP-1) (AID 2282931); settings: HepG2 Attagene cis-factorial AP-1 reporter mRNA; actives raise or lower the signal
Method in brief: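 Transient MRTU transfection of HepG2 → 24 h chemical treatment → RNA isolation, RT-PCR, 6-FAM labelling, HpaI digest → capillary electrophoresis. Fit: bidirectional, DMSO negative control.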

[7] = ATG_AP_2_CIS: Attagene CIS-FACTORIAL HepG2 Assay for human Activator Protein 2 (AP-2) (AID 2282932); settings: HepG2 AP-2 cis-reporter, Attagene transcription factor profiling; actives raise or lower the signal
Method in brief: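 Read-out: fluorescent reporter mRNA via RT-PCR and capillary electrophoresis, 24 h post-dose in transiently transfected HepG2. Endogenous factors drive cis-promoter reporters; gain or loss of signal fitted bidirectionally against DMSO.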

[8] = ATG_BRE_CIS: Attagene CIS-FACTORIAL HepG2 Assay for human Bone Morphogenetic Protein (BMP) Response Element (BRE) (AID 2282933); settings: HepG2 BMP response element reporter, Attagene transcription factor profiling; actives raise or lower the signal
Method in brief: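 Endogenous transcription factor activity at a BMP response element was monitored in transfected HepG2 cells 24 h after dosing. Fluorescent RT-PCR products were resolved by capillary electrophoresis, and activity was fitted in both directions versus DMSO.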

[9] = biological target: Retinoic acid receptor alpha (Homo sapiens) (UniProt P10276); test: ATG_DR5_RAR_CIS: Attagene CIS-FACTORIAL HepG2 Assay for human Retinoic Acid Receptor Alpha (RARE), DR5 submotif (AID 2282934); settings: HepG2 Attagene cis-factorial RARE DR5 reporter, mRNA; actives raise or lower the signal;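 on AC50: reporter responds to endogenous RAR alpha beta and gamma in HepG2 not RARA alone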
Retinoic acid receptor alpha (Homo sapiens), sequence (P10276 whole entry, looked up): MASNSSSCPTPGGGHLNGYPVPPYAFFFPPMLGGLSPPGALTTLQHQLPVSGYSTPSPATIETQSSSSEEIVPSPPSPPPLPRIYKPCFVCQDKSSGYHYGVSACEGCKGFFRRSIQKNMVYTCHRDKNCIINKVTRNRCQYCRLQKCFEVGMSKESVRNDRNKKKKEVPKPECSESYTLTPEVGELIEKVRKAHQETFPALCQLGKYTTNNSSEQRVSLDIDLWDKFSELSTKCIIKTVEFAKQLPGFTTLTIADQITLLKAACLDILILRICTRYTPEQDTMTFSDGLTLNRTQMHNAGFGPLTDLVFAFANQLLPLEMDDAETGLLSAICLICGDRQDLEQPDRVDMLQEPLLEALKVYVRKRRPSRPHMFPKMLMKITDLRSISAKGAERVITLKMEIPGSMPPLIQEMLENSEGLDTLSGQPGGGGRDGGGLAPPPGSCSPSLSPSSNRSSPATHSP
Method in brief: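 Read-out: DR5-driven reporter transcript measured by RT-PCR, 6-FAM primer extension, HpaI digest and capillary electrophoresis. Human HepG2 liver cells carry transiently transfected cis-element reporter constructs; dosing lasts 24 h. Gain or loss of signal fitted against DMSO baseline.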

[10] = biological target: Transcription factor E2F1 (Homo sapiens) (UniProt Q01094); test: ATG_E2F_CIS: Attagene CIS-FACTORIAL HepG2 Assay for human E2F Transcription Factor 1 (AID 2282935); settings: HepG2 Attagene cis-reporter, E2F reporter RNA transcripts; actives raise or lower the signal
Transcription factor E2F1 (Homo sapiens), sequence (Q01094 whole entry, looked up): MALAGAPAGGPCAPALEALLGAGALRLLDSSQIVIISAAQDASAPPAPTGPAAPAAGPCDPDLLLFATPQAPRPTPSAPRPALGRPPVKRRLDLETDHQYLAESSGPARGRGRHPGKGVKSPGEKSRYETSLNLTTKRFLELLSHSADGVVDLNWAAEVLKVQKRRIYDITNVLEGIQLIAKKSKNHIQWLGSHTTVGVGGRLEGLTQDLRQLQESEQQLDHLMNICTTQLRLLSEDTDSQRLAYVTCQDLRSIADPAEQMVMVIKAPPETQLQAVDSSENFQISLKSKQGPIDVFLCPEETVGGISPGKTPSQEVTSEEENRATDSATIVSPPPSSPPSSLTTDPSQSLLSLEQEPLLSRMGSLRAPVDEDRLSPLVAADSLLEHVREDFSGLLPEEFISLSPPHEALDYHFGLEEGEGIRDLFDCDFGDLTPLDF
Method in brief: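 Transient MRTU transfection of HepG2; 24 h compound exposure; RNA → oligo(dT) RT → PCR → FAM label → HpaI cut → CE fluorescence. Gain/loss of signal fit against DMSO.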

Structure (SMILES)	outcome [1]	outcome [2]	outcome [3]	outcome [4]	outcome [5]	outcome [6]	outcome [7]	outcome [8]	outcome [9]	outcome [10]	AC50 [3]	AC50 [5]	AC50 [7]	AC50 [8]	AC50 [4]	AC50 [6]	AC50 [9]	AC50 [10]
C[C@]12C=CC(=O)C=C1CC[C@@H]1[C@@H]2[C@@H](O)C[C@@]2(C)[C@H]1CC[C@]2(O)C(=O)CO	inactive	inactive	inactive	inactive	inactive	inactive	inactive	inactive	inactive	inactive	–	–	–	–	–	–	–	–
C=C(C)C(=O)OCCOc1ccccc1	inactive	inactive	inactive	inactive	inactive	inactive	inactive	inactive	inactive	inactive	–	–	–	–	–	–	–	–
CC(C)=CC1CC(C)CCO1 (stereo not given)	inactive	inactive	inactive	inactive	inactive	inactive	inactive	inactive	inactive	inactive	–	–	–	–	–	–	–	–
O=c1cc(-c2ccccc2)oc2ccccc12	inactive	inactive	–	inactive	–	inactive	–	–	inactive	inactive	27.7 µM (active)	7.62 µM (active)	26.3 µM (active)	133 µM (active)	–	–	–	–
Cc1ccc2c(c1)C(=O)c1ccccc1C2=O	inactive	inactive	–	inactive	–	inactive	inactive	inactive	inactive	inactive	21.5 µM (active)	9.39 µM (active)	–	–	–	–	–	–
O=c1n(CCO)c(=O)n(CCO)c(=O)n1CCO	inactive	inactive	inactive	inactive	inactive	inactive	inactive	inactive	inactive	inactive	–	–	–	–	–	–	–	–
CC(C)C1=CC2=CC[C@@H]3[C@](C)(CCC[C@@]3(C)C(=O)O)[C@H]2CC1	inactive	inactive	–	–	–	–	inactive	inactive	inactive	inactive	135 µM (active)	31.6 µM (active)	–	–	3.7 µM (active)	149 µM (active)	–	–
Nc1nc2ccccc2[nH]1	inactive	inactive	inactive	inactive	–	inactive	inactive	inactive	inactive	inactive	–	28.6 µM (active)	–	–	–	–	–	–
CCCCCCOC(=O)C(C)CC (stereo not given)	inactive	inactive	inactive	inactive	inactive	inactive	inactive	inactive	inactive	inactive	–	–	–	–	–	–	–	–
CNC(=S)N(C)C	inactive	inactive	inactive	inactive	inactive	inactive	inactive	inactive	inactive	inactive	–	–	–	–	–	–	–	–
NC(=O)N=NC(N)=O	inactive	inactive	inactive	inactive	inactive	inactive	inactive	–	inactive	inactive	–	–	–	35 µM (active)	–	–	–	–
CCCCCCCCCCCCCCCC(=O)OCC	inactive	inactive	inactive	inactive	inactive	inactive	inactive	inactive	inactive	inactive	–	–	–	–	–	–	–	–
CCCCCCCOC(=O)CCC	inactive	inactive	inactive	inactive	inactive	inactive	inactive	inactive	inactive	inactive	–	–	–	–	–	–	–	–
COC(=O)c1ccccc1OC	inactive	inactive	inactive	inactive	inactive	inactive	inactive	inactive	inactive	inactive	–	–	–	–	–	–	–	–
OCCCS	inactive	inactive	inactive	inactive	inactive	inactive	inactive	inactive	inactive	inactive	–	–	–	–	–	–	–	–
C=CC(=O)OCCOC(=O)C=C	inactive	inactive	–	–	inactive	–	–	inactive	inactive	inactive	27.2 µM (active)	–	27.2 µM (active)	–	27.4 µM (active)	126 µM (active)	–	–
CC1(C)S[C@@H]2[C@H](NC(=O)COc3ccccc3)C(=O)N2[C@H]1C(=O)O	inactive	inactive	inactive	inactive	inactive	inactive	inactive	inactive	inactive	inactive	–	–	–	–	–	–	–	–
O=S(=O)(O)c1ccccc1C=Cc1ccc(-c2ccc(C=Cc3ccccc3S(=O)(=O)O)cc2)cc1	inactive	inactive	inactive	inactive	inactive	inactive	inactive	–	inactive	inactive	–	–	–	39.6 µM (active)	–	–	–	–
C1CN(SSN2CCOCC2)CCO1	inactive	inactive	inactive	inactive	inactive	inactive	inactive	inactive	inactive	inactive	–	–	–	–	–	–	–	–
Cc1cccc(OCCOc2cccc(C)c2)c1	inactive	inactive	inactive	inactive	inactive	inactive	inactive	inactive	inactive	inactive	–	–	–	–	–	–	–	–
CCCCCc1ccc(Cl)cc1	inactive	inactive	–	inactive	inactive	inactive	inactive	inactive	–	–	66.4 µM (active)	–	–	–	–	–	84.1 µM (active)	61.5 µM (active)

— PubChem BioAssay (EPA / NIEHS)
